Screen size: about 39,000 compounds; about 1,500 (3.8%) were called active. This excerpt belongs to a sample that is enriched for actives.
system: HSkMC (human skeletal muscle cells); test: cytotoxicity call (relative viability < 0.9); settings: 10 µM

SMILES | cytotoxicity call
C[C@H](CO)N1C[C@H](C)[C@H](CN(C)Cc2ccc(-c3ccccc3)cc2)Oc2ccc(NC(=O)Nc3ccc(F)cc3)cc2C1=O | inactive
C[C@@H]1CCCCO[C@H](CN(C)C)[C@@H](C)CN([C@H](C)CO)C(=O)c2cc(NS(=O)(=O)c3cn(C)cn3)ccc2O1 | inactive
Cc1noc(C)c1NC(=O)Nc1ccc2c(c1)CC(=O)N([C@@H](C)CO)C[C@@H](C)[C@H](CN(C)Cc1ccc(C(=O)Nc3ccccc3N)cc1)O2 | inactive
CCCCCc1ccccn1 | inactive
C=c1cc(C)ccc1=C1NN=C(NC(C)=O)O1 | inactive
C[C@H](CO)N1C[C@H](C)[C@@H](CN(C)C(=O)Nc2ccc(F)cc2)OCCCC[C@H](C)Oc2ccc(NS(=O)(=O)c3cccs3)cc2C1=O | inactive
Cn1cc(-c2[nH]c3cc(NC(=O)[C@H](N)C4CCCCC4)cc4c3c2C=NNC4=O)cn1 | active
COc1ccc(S(=O)(=O)Nc2ccc3c(c2)CC(=O)N([C@@H](C)CO)C[C@@H](C)[C@H](CN(C)C(=O)NC(C)C)O3)cc1 | inactive
CC(C)NC(=O)N[C@H]1C=C[C@H](CC(=O)NCCN2CCCC2)O[C@H]1CO | inactive
C[C@@H]1CCCCO[C@@H](CN(C)Cc2ccc3c(c2)OCO3)[C@@H](C)CN([C@H](C)CO)C(=O)c2cc(NS(=O)(=O)c3ccc(Cl)cc3)ccc2O1 | inactive
C[C@@H]1CCCCO[C@H](CN(C)Cc2ccc(C(=O)O)cc2)[C@H](C)CN([C@H](C)CO)C(=O)c2cc(NC(=O)Nc3cccc4ccccc34)ccc2O1 | inactive
COc1ccc(NC(=O)Nc2cccc3c2O[C@@H](CN(C)C(=O)Nc2ccc(C(F)(F)F)cc2)[C@@H](C)CN([C@@H](C)CO)C3=O)cc1 | inactive
COc1ccc(CN(C)C[C@@H]2OCCCC[C@@H](C)Oc3ccc(NC(=O)Nc4ccc(C(F)(F)F)cc4)cc3C(=O)N([C@H](C)CO)C[C@@H]2C)cc1 | active
CC(CCC(=O)O)C1CCC2C3C(O)CC4CC(O)CCC4(C)C3CC(O)C12C (stereo not drawn) | inactive
CC(C)NC(=O)Nc1ccc2c(c1)C(=O)N([C@H](C)CO)C[C@@H](C)[C@@H](CN(C)S(=O)(=O)c1cn(C)cn1)O2 | inactive
C[C@@H]1CCCCO[C@@H](CN(C)C(=O)Nc2cccc3ccccc23)[C@H](C)CN([C@@H](C)CO)C(=O)c2cc(NC(=O)Nc3cccc4ccccc34)ccc2O1 | active
C[C@H]1CN([C@@H](C)CO)C(=O)Cc2cc(NC(=O)Nc3ccccc3)ccc2O[C@@H]1CN(C)Cc1ccc(Cl)c(Cl)c1 | active
C[C@@H]1CCCCO[C@H](CN(C)Cc2ccc(Cl)c(Cl)c2)[C@@H](C)CN([C@@H](C)CO)C(=O)c2cc(NC(=O)Nc3ccc(C(F)(F)F)cc3)ccc2O1 | inactive
C[C@H]1CN([C@@H](C)CO)C(=O)c2cc(NS(=O)(=O)c3ccc(Cl)cc3)ccc2O[C@@H]1CN(C)Cc1ccc(Oc2ccccc2)cc1 | active
C[C@H](CO)N1C[C@H](C)[C@@H](CN(C)C(=O)NC2CCCCC2)Oc2ccc(NC(=O)Nc3ccc(C(F)(F)F)cc3)cc2CC1=O | inactive
C[C@@H]1CN([C@H](C)CO)C(=O)Cc2cc(NS(C)(=O)=O)ccc2O[C@H]1CN(C)S(=O)(=O)c1ccc(F)cc1 | inactive

SMILES | cytotoxicity call
COc1ccc(S(=O)(=O)Nc2ccc3c(c2)C(=O)N([C@H](C)CO)C[C@H](C)[C@H](CN(C)C(=O)c2ccccc2)OCCCC[C@@H](C)O3)cc1 | inactive
Cc1noc(C)c1S(=O)(=O)Nc1ccc2c(c1)CC(=O)N([C@H](C)CO)C[C@H](C)[C@@H](CN(C)S(C)(=O)=O)O2 | inactive
O=C(O)[C@]1(O)C[C@@H](O)[C@@H](O)[C@H](O)C1 | inactive
C[C@H](CO)N1C[C@H](C)[C@H](CN(C)C(=O)Nc2ccc(F)cc2)Oc2ccc(NC(=O)CCCCCC(=O)Nc3ccccc3N)cc2C1=O | inactive
C[C@@H]1CCCCO[C@@H](CN(C)C(=O)Nc2cccc3ccccc23)[C@H](C)CN([C@@H](C)CO)C(=O)c2cc(NC(=O)Nc3ccc(C(F)(F)F)cc3)ccc2O1 | inactive
COc1ccc(S(=O)(=O)Nc2ccc3c(c2)C(=O)N([C@H](C)CO)C[C@H](C)[C@H](CN(C)S(=O)(=O)c2cn(C)cn2)OCCCC[C@H](C)O3)cc1 | inactive
C[C@@H]1CN([C@@H](C)CO)C(=O)Cc2cc(NC(=O)NC3CCCCC3)ccc2O[C@@H]1CN(C)C(=O)Nc1cccc2ccccc12 | inactive
C[C@@H]1CN([C@H](C)CO)C(=O)c2cc(NC(=O)Nc3ccc(C(F)(F)F)cc3)ccc2O[C@@H]1CN(C)Cc1ccncc1 | inactive
C[C@H]1CN([C@@H](C)CO)C(=O)Cc2cc(NC(=O)Nc3ccccc3)ccc2O[C@H]1CN(C)Cc1ccc(Cl)c(Cl)c1 | active
C[C@H](CO)N1C[C@H](C)[C@@H](CN(C)C(=O)Nc2cccc3ccccc23)Oc2ccc(NC(=O)Cc3ccccc3)cc2CC1=O | active
COc1ccc(NC(=O)Nc2ccc3c(c2)CC(=O)N([C@H](C)CO)C[C@@H](C)[C@H](CN(C)Cc2ccc(C(F)(F)F)cc2)O3)cc1 | inactive
COc1ccc(NC(=O)Nc2ccc3c(c2)C(=O)N([C@@H](C)CO)C[C@H](C)[C@H](CN(C)C(=O)C2CCCCC2)OCCCC[C@H](C)O3)cc1 | inactive
C=CCN1C(=O)[C@@]2(O[C@@H](CCO)[C@H]([Si](C)(C)c3ccc(OC)cc3)[C@H]2C)c2cc(N3C(=O)c4cccc5cccc3c45)ccc21 | active
COc1ccc(CN(C)C[C@@H]2OCCCC[C@@H](C)Oc3ccc(NC(=O)Nc4ccc(C(F)(F)F)cc4)cc3C(=O)N([C@H](C)CO)C[C@H]2C)cc1 | active
C[C@@H]1CN([C@H](C)CO)C(=O)c2cc(NC(=O)Nc3ccccc3)ccc2O[C@@H]1CN(C)Cc1ccc(-c2ccccc2)cc1 | inactive
C[C@@H]1CN([C@@H](C)CO)C(=O)c2cc(NC(=O)Nc3cccc4ccccc34)ccc2O[C@@H]1CN(C)C(=O)Nc1cccc2ccccc12 | active
C[C@@H]1CN([C@H](C)CO)C(=O)c2cccc(NC(=O)Nc3ccc(C(F)(F)F)cc3)c2O[C@H]1CN(C)Cc1ccc(-c2ccccc2)cc1 | inactive
Cc1ccc(S(=O)(=O)Nc2ccc3c(c2)CC(=O)N([C@H](C)CO)C[C@@H](C)[C@@H](CN(C)Cc2ccc(C(F)(F)F)cc2)O3)cc1 | active
COc1ccc2c3c([nH]c2c1)[C@H](CO)N(Cc1ccncc1)C[C@]13CCN(CC1)Cc1ccc(cc1)-c1ccccn1 | inactive
COc1ccc(NC(=O)Nc2cccc3c2O[C@@H](CN(C)Cc2ccc(-c4ccccc4)cc2)[C@@H](C)CN([C@H](C)CO)C3=O)cc1 | inactive
COC1=CC(=O)c2ccccc2C1=O | inactive

SMILES | cytotoxicity call
O=C1OCC=C[C@H]2O[C@@]34C=CCN(Cn5nnc6ccccc65)C(=O)[C@H]3N(CCO)C(=O)[C@@H]4[C@@H]12 | inactive
Cc1ccc(S(=O)(=O)Nc2ccc3c(c2)CC(=O)N([C@H](C)CO)C[C@@H](C)[C@@H](CN(C)Cc2ccc(Oc4ccccc4)cc2)O3)cc1 | inactive
Cc1ccc(S(=O)(=O)Nc2ccc3c(c2)C(=O)N([C@@H](C)CO)C[C@@H](C)[C@@H](CN(C)C(=O)Nc2cccc4ccccc24)OCCCC[C@H](C)O3)cc1 | inactive
C[C@@H]1CN([C@@H](C)CO)C(=O)Cc2cc(NC(=O)Nc3ccccc3)ccc2O[C@H]1CN(C)Cc1ccc(C(F)(F)F)cc1 | active
CN1CCN(c2ccc(OC(F)(F)F)c(Nc3ncc4c(n3)-c3c(c(C(N)=O)nn3CCO)CC4)c2)CC1 | active
C[C@@H]1CN([C@@H](C)CO)C(=O)Cc2cc(NS(=O)(=O)c3cn(C)cn3)ccc2O[C@@H]1CN(C)Cc1ccncc1 | inactive
COc1ccc(NC(=O)Nc2ccc3c(c2)C(=O)N([C@H](C)CO)C[C@H](C)[C@@H](CN(C)S(=O)(=O)c2c(C)noc2C)OCCCC[C@@H](C)O3)cc1 | inactive
COc1ccc(S(=O)(=O)N(C)C[C@H]2Oc3c(NC(=O)c4cc(C)nn4C)cccc3C(=O)N([C@H](C)CO)C[C@H]2C)cc1 | inactive
CC(=O)/C(C)=N/O | inactive
COCCCNC(=O)[C@@]1(Sc2ccc(C)cc2)CC(=O)N(Cc2ccccc2C(F)(F)F)[C@@H]1c1ccc(CO)cc1 | inactive
C[C@@H]1CN([C@H](C)CO)C(=O)c2cc(NC(=O)Nc3ccc(F)cc3)ccc2O[C@@H]1CN(C)Cc1ccc(C(=O)Nc2ccccc2N)cc1 | inactive
Cc1ccc(S(=O)(=O)Nc2ccc3c(c2)C(=O)N([C@H](C)CO)C[C@H](C)[C@@H](CN(C)Cc2ccc(C(F)(F)F)cc2)OCCCC[C@H](C)O3)cc1 | inactive
CNC[C@H]1OCCCC[C@H](C)Oc2ccc(NS(=O)(=O)c3cn(C)cn3)cc2C(=O)N([C@@H](C)CO)C[C@@H]1C | inactive
COc1ccccc1C#Cc1ccc2c(c1)O[C@@H](CN(C)Cc1cccnc1)[C@@H](C)CN([C@H](C)CO)S2(=O)=O | inactive
COc1ccc(C[C@@H]2c3cc(OC)c(OC)cc3CC[N@+]2(C)CCC(=O)OCCCCCOC(=O)CC[N@@+]2(C)CCc3cc(OC)c(OC)cc3[C@H]2Cc2ccc(OC)c(OC)c2)cc1OC | active
C[C@H](CO)N1C[C@H](C)[C@H](CN(C)C(=O)Nc2ccc(C(F)(F)F)cc2)OCCCC[C@H](C)Oc2ccc(NS(=O)(=O)c3ccc(Cl)cc3)cc2C1=O | inactive
C[C@@H]1CN([C@H](C)CO)C(=O)c2ccccc2-c2ccccc2CO[C@@H]1CN(C)C(=O)Nc1cccc(C(F)(F)F)c1 | inactive
CCOc1nc2ccccc2c(=O)n1CCO | inactive
C[C@H](CO)N1C[C@H](C)[C@H](CN(C)C(=O)C2CCC2)Oc2cc(C#Cc3ccncc3)ccc2S1(=O)=O | inactive
Cc1noc(C)c1NC(=O)N(C)C[C@H]1Oc2ccc(NC(=O)CCN3CCOCC3)cc2CC(=O)N([C@H](C)CO)C[C@@H]1C | inactive
O=C1O[C@H](c2ccccc2)[C@H](c2ccccc2)N2[C@H]1[C@@H](C(=O)NC[C@@H](O)c1ccccc1)[C@]1(C(=O)Nc3ccc(C#CC4(O)CCCCCC4)cc31)[C@H]2c1ccccc1OCCO | inactive
